# Results filed as inconclusive are left out. The source made the active and inactive calls. Rule as the data show it, unless noted: active = inhibition above about 80%; inactive = the rest.
# Key:
# [1] = growth inhibition of DIPG glioma cells, dose response, cell-based, JHH-DIPG-1, MIPE4.0, CellTiter-Glo, qHTS (AID 1347062; cut-off not given, nearly all actives have AC50 up to about 27 µM); settings: JHH-DIPG-1 viability, CellTiter-Glo ATP luminescence
# [2] = growth inhibition of DIPG glioma cells, dose response, cell-based, SU-DIPG-IV, MIPE4.0, CellTiter-Glo, qHTS (AID 1347063; cut-off not given, nearly all actives have AC50 up to about 30 µM;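 also: compound exposure lasted 48 hours before the viability readout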); settings: SU-DIPG-IV viability, CellTiter-Glo ATP luminescence
# [3] = SU-DIPG-VI glioma cell viability, MIPE4.0 library, CellTiter-Glo luminescence, qHTS (AID 1347066; cut-off not given, nearly all actives have AC50 up to about 30 µM;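 also: cells exposed to compound for 48 hours before readout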); settings: CellTiter-Glo ATP luminescence
# [4] = LFS_MB_P medulloblastoma growth inhibition, cell-based, chromothripsis tumors, cisplatin or BGB combos (AID 1671449); settings: LFS_MB_P medulloblastoma cells;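 also: cells exposed for 96 hours; 0% = vehicle DMSO and 100% = killing by high DMSO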
# [5] = HDN33 neuroblastoma growth inhibition, cell-based, chromothripsis tumors, cisplatin or BGB combos (AID 1671450); settings: HDN33 neuroblastoma cells, stronger effect = higher value;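 also: cells exposed to compound for four days; 0% = vehicle DMSO and 100% = cell killing by high DMSO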
# [6] = ICB984 medulloblastoma cell growth inhibition, synergistic combos for chromothripsis tumors, cisplatin or BGB combos (AID 1671451; call rule not given here;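 also: cells exposed for 96 hours before readout; 0% = vehicle DMSO and 100% = killing by high DMSO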); settings: ICB984 medulloblastoma cells, drug combinations, stronger effect = higher value
# [7] = LFS_MB_1R medulloblastoma cell growth inhibition, synergistic combos for chromothripsis tumors, cisplatin or BGB combos (AID 1671452); settings: LFS_MB_1R medulloblastoma cells, stronger effect = higher value;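 also: cells exposed for 96 hours before readout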
# [8] = HTB85 osteosarcoma cell growth inhibition, synergistic combos for chromothripsis tumors, BGB or cisplatin IC20 combos (AID 1671453); settings: HTB85 osteosarcoma cells, drug combinations, stronger effect = higher value;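 also: cells exposed for 96 hours before readout; 0% = vehicle DMSO and 100% = high DMSO killing control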
# [9] = CRL2098 osteosarcoma cell growth inhibition, synergistic combos for chromothripsis tumors, BGB or cisplatin IC20 combos (AID 1671454); settings: CRL2098 osteosarcoma cells, drug combinations, stronger effect = higher value;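 also: cells exposed for 96 h before readout; 0% = vehicle DMSO and 100% = killing by high DMSO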
# [10] = HD-MB03 medulloblastoma cell growth inhibition, synergistic combos for chromothripsis tumors, BGB or cisplatin IC20 combos (AID 1671455; in the data active = inhibition above about 83%;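 also: 0% = vehicle DMSO and 100% = high DMSO as cytotoxic control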); settings: HD-MB03 medulloblastoma cells, stronger effect = higher value
# [11] = UWB1.289 ovarian carcinoma cell growth inhibition, synergistic combos for chromothripsis tumors, BGB or cisplatin combos (AID 1671456); settings: UWB1.289 ovarian carcinoma cells, stronger effect = higher value;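 also: cells exposed to compound for four days; 0% = vehicle DMSO and 100% = killing by high DMSO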
# [12] = LFS_MB_2R medulloblastoma cell growth inhibition, synergistic combos for chromothripsis tumors, cisplatin combos (AID 1671457); settings: LFS_MB_2R medulloblastoma cells, stronger effect = higher value;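 also: cells exposed to compound for four days before readout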
# [13] = MDA-MB-436 breast carcinoma cell growth inhibition, synergistic combos for chromothripsis tumors, BGB or cisplatin combos (AID 1671458; call rule not given here;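 also: cells exposed for 96 hours; 0% = vehicle DMSO and 100% = killing by high DMSO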); settings: MDA-MB-436 breast carcinoma growth inhibition, drug combinations, stronger effect = higher value
# [14] = UWB1.289_BRCA1 ovarian cancer growth, cell-based, BGB or cisplatin combinations (AID 1671459); settings: UWB1.289 BRCA1 ovarian carcinoma, drug combinations, stronger effect = higher value
# [15] = human astrocyte viability loss, single and combined drugs, cytotoxicity control for chromothriptic childhood tumor combination screen, cell-based, BGB or cisplatin IC20 combos (AID 1671460); settings: Human astrocytes, drug combinations, stronger effect = higher value;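 also: cells exposed to compounds for 96 hours before viability readout; 0% = vehicle and 100% = killing control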
# [16] = growth inhibition of BT084 medulloblastoma cells, cell-based, ICGC_MB145, cisplatin and BGB IC40 combos (AID 1671461); settings: drug combinations, stronger effect = higher value;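 also: cells exposed to drugs for 96 hours; 0% = vehicle DMSO and 100% = high DMSO full killing control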
# [17] = growth inhibition of RCMB18 medulloblastoma cells, cell-based, cisplatin and BGB IC40 combos (AID 1671462); settings: stronger effect = higher value;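 also: cells exposed to compound for four days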
# [18] = growth inhibition of CRL1545 osteosarcoma cells, cell-based, cisplatin and BGB IC20 combos (AID 1671464); settings: stronger effect = higher value;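 also: cells exposed to compound for 96 hours before readout; 0% = vehicle DMSO and 100% = high DMSO killing control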
# [19] = measured here: combination with BGB IC40, at 0.05 µM
# [20] = measured here: with BGB IC20 combination, at 0.5 µM
# [21] = measured here: with cisplatin IC20 combination, at 0.5 µM
# [22] = measured here: combination with cisplatin, at 0.5 µM
# [23] = measured here: combination with cisplatin, at 5 µM
smiles,measurement,setting,value
Cc1cn([C@@H]2O[C@H](CO)[C@@H](O)[C@@H]2F)c(=O)[nH]c1=O,outcome,[1],inactive
same,outcome,[2],inactive
same,outcome,[3],inactive
same,inhibition,"[4]; at 0.5 µM, stronger effect = higher value",-22.2% (inactive)
same,inhibition,"[4]; measured here: combination with BGB IC20, at 0.005 µM",-21.4%
same,inhibition,"[4]; measured here: combination with BGB IC40, at 0.005 µM",24.6%
same,inhibition,[4]; [19],-36.4%
same,inhibition,"[4]; measured here: combination with cisplatin, at 0.5 µM, stronger effect = higher value",-29.1%
same,inhibition,"[4]; measured here: combination with cisplatin, at 5 µM, stronger effect = higher value",-25.8%
same,inhibition,"[5]; BGB combo, at 5 µM",-42.9%
same,inhibition,[5]; at 0.5 µM,15.9% (inactive)
same,inhibition,"[5]; cisplatin combo, at 5 µM",-14%
same,inhibition,[5]; [20],25%
same,inhibition,[5]; [21],22.2%
same,inhibition,"[5]; single agent, at 5 µM",-22.6%
same,inhibition,"[6]; BGB IC20 combo, at 0.005 µM",-11.3%
same,inhibition,"[6]; BGB IC40 combo, at 0.005 µM",-20.8%
same,inhibition,"[6]; BGB IC40 combo, at 0.05 µM",-28.4%
same,inhibition,[6]; at 0.5 µM,-27.1% (inactive)
same,inhibition,"[6]; cisplatin combo, at 0.05 µM",-35%
same,inhibition,"[6]; cisplatin combo, at 0.5 µM",-33.8%
same,inhibition,"[6]; cisplatin combo, at 5 µM",-27.5%
same,inhibition,"[6]; measured here: 5 uM single agent, at 5 µM",-20.1%
same,inhibition,[7]; at 0.5 µM,-24% (inactive)
same,inhibition,[7]; [19],-37.2%
same,inhibition,[7]; [22],-20.9%
same,inhibition,[7]; [23],-19%
same,inhibition,[8]; at 0.5 µM,7.88% (inactive)
same,inhibition,"[8]; measured here: with BGB IC20, at 0.5 µM",40.2%
same,inhibition,"[8]; measured here: with BGB IC20, at 5 µM",-1.08%
same,inhibition,"[8]; measured here: with cisplatin IC20, at 0.5 µM",-7.9%
same,inhibition,"[8]; measured here: with cisplatin IC20, at 5 µM",-2.9%
same,inhibition,"[8]; single agent, at 5 µM",6.67%
same,inhibition,[9]; at 0.5 µM,-20.9% (inactive)
same,inhibition,"[9]; measured here: combination with BGB at IC20, at 0.5 µM",-6.05%
same,inhibition,"[9]; measured here: combination with cisplatin at IC20, at 0.5 µM",-15.6%
same,inhibition,[10]; at 0.5 µM,-11.4% (inactive)
same,inhibition,"[10]; measured here: combo with BGB at IC20, at 0.5 µM",-16%
same,inhibition,"[10]; measured here: combo with cisplatin at IC20, at 0.5 µM",-8.28%
same,inhibition,[11]; at 0.5 µM,-3.54% (inactive)
same,inhibition,"[11]; measured here: inhibition with BGB combination, at 0.05 µM",-7.92%
same,inhibition,"[11]; measured here: inhibition with cisplatin combination, at 0.05 µM",2.99%
same,inhibition,[12]; at 0.5 µM,-27.6% (inactive)
same,inhibition,[12]; [22],-30.2%
same,inhibition,[12]; [23],-44.4%
same,inhibition,[13]; at 0.5 µM,-24.5% (inactive)
same,inhibition,"[13]; measured here: BGB combination, at 0.5 µM",-21.7%
same,inhibition,"[13]; measured here: BGB combination, at 5 µM",-19.5%
same,inhibition,"[13]; measured here: cisplatin combination, at 0.5 µM",-37.4%
same,inhibition,"[13]; measured here: cisplatin combination, at 5 µM",-37%
same,inhibition,"[14]; BGB combination, concentration series, at 5 µM",-5.53%
same,inhibition,[14]; at 0.5 µM,-5.97% (inactive)
same,inhibition,"[14]; cisplatin combination, concentration series, at 5 µM",11.6%
same,inhibition,[15]; at 0.5 µM,10.9% (inactive)
same,inhibition,"[15]; measured here: combo with BGB IC20, at 0.5 µM",14.5%
same,inhibition,"[15]; measured here: combo with cisplatin IC20, at 0.5 µM",15.4%
same,inhibition,[16]; at 0.5 µM,-12.8% (inactive)
same,inhibition,"[16]; cisplatin combination, at 0.5 µM",3.7%
same,inhibition,"[16]; cisplatin combination, at 5 µM",-127%
same,inhibition,"[16]; measured here: BGB IC40 combination 0.05 uM, at 0.05 µM",-18.9%
same,inhibition,"[16]; single agent, at 5 µM",-21.7%
same,inhibition,[17]; at 0.5 µM,-23.1% (inactive)
same,inhibition,"[17]; cisplatin combo, at 5 µM",-15.5%
same,inhibition,"[17]; measured here: BGB IC40 combination, at 0.05 µM",-13.9%
same,inhibition,[17]; [22],-19%
same,inhibition,"[17]; single agent, at 5 µM",-12.7%
same,inhibition,[18]; at 0.5 µM,12.7% (inactive)
same,inhibition,[18]; [20],6.33%
same,inhibition,[18]; [21],14.6%
same,inhibition,"[18]; single agent, at 0.05 µM",-20.4%
same,inhibition,"[18]; single agent, at 5 µM",5.83%
CC(=O)NC(C)c1ccc(Oc2ccc(OC(C)C)cc2)cc1 (stereo unspecified),outcome,[1],inactive
same,outcome,[3],inactive
CC(C)(C)[C@H](NC(=O)c1ccc(N)c(Cl)c1)C(=O)N1CCC[C@H]1C(=O)N[C@H](C#N)CC(=O)O,outcome,[1],inactive
same,outcome,[2],inactive
same,outcome,[3],inactive
